Among all 53,000 sequences or so, about 3,700 (7%) were called active.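 How the source made its calls: active means gene knockdowns whose robust z-score for IL-1 alpha signal is at least 2 or at most -2, so actives lie on both sides; inactive means the rest.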 Only a selection was taken, and actives are over-represented in it overall.

This passage reports z-score results from PubChem BioAssay AID1508600 (Functional Genomics Laboratory (NCATS/FGL), 2020).

The assay is described as follows: Components of the Cytosolic LPS Sensing Pathway: Gene Identification via Genome-wide siRNA Screen.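 Further: robust z of the log signal after scaling to non-targeting control siRNA wells of the plate.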 Particulars: RAW264.7 macrophages, IL-1a HTRF, actives lie on both sides, screened at 100 nM (by protocol), cells primed 5 h with Pam3CSK4 first. The gist of the method:
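IL-1a HTRF of supernatants after 24 hour LipidA transfection of Pam3CSK4-primed (5 hours) RAW264.7 cells, 48h post-siRNA transfection (100 nM). Scores: percent of plate negative-control median, then log-based robust z-score.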
A general note: In TR-FRET formats the signal depends on donor and acceptor labels being close together.
As to CCAAUGUUACGAGAAACUUTT against Smug1, the z-score was 1.02 (inactive).

With GGAAUCCUCUAAAUGACCUTT against Vmn1r174, the z-score is -1.49 (inactive).

Take GGUCAUGAACCUCAUCAUCTT against Nckap1l: the z-score is -0.552 (inactive).

GGUUCUACAGAUGUUUUCUTT against Tnfrsf22: the z-score was 3.84 (active).

Take GGAGCUGGACAAGUUCAUGTT against Clrn1: the z-score was -0.994 (inactive).

GGCUUGCUAAAGGAUGGGATT against Coq8b: the z-score is 0.0536 (inactive).

Take “GAGUAUCAUUUCCUGUUUUTT against Olfr389”: the z-score was -0.395 (inactive).

On to GGCCUAUCUGACCUACACCTT against Wnt8a, for which the z-score is -0.271 (inactive).

As for GCUUUUGGUACAGGAUGCCTT against 5830411N06Rik, the z-score was -2.68 (active).

Turning to GGACCCAUCGAAACCUCUATT against Pirb, the z-score is -0.0759 (inactive).

In the case of GUGCAUGCAGUGUUGUUUUTT against Magea5, the z-score is 0.711 (inactive).

Consider GCUCAGCAAUACUUCCUACTT against Itgal, for which the z-score was -0.188 (inactive).

In the case of “GCCCUCUGUGAGUAGUAAUTT against Shroom3”, the z-score is 0.603 (inactive).

For the sequence GCUUAUAGAAAACCAGUAATT against Foxd1, the z-score is 0.317 (inactive).

Regarding CCUGACAGACCGACAAGUGTT against Hoxc11, the z-score is -2 (active).

On to UUGACUCACCUUCCGAGGUTT against Lce1a1, for which the z-score is 0.0827 (inactive).

Regarding GCAUUGUGAGACUAACGUGTT against Dusp7, the z-score was 1.08 (inactive).

Regarding CCUGAUUAUUCUGAGAAAUTT against Adsl, the z-score is 1 (inactive).

For the sequence CCGUAUGAACGUGUGAUAATT against Rasef, the z-score was 0.142 (inactive).

On to GGAGAGAAACUGCGUGUAATT against Sla, for which the z-score was 1.46 (inactive).

GGUAUGCAGUGAAGAGGAUTT against Paqr9: the z-score was 2.52 (active).

Regarding GGCAGUGAAGAGAAGAAGUTT against Trub2, the z-score is -0.835 (inactive).

On to CCAUAAACGACGAAAUGAUTT against Usp11, for which the z-score was 0.189 (inactive).

For GAUGUUCUGCAUCUACUUUTT against Olfr545, the z-score was 1.46 (inactive).

GCGAACCCUAAGUAAGAAGTT against U2surp: the z-score was -0.989 (inactive).

As to GGAUCCAGACUUAAGCUUATT against Zgpat, the z-score was 2.57 (active).

For the sequence GGCUUUUCACAAAACUGUUTT against Zfp120, the z-score is 1.07 (inactive).

As for GGAAACACCAUGAAGAUGATT against Atpif1, the z-score is -0.0257 (inactive).

For the sequence GGACAGAAUUGAAAUGCCUTT against Ropn1l, the z-score was -2.08 (active).

For GCCAAGAUGGUUAAAUACCTT against Ankrd34b, the z-score was -1.64 (inactive).

Consider GGGAUUAUACUAAUCCAACTT against Wdr45, for which the z-score is 1.24 (inactive).

Turning to CCUGCAUCGUACGCUACUUTT against Pcgf2, the z-score was -1.83 (inactive).

Take GCCUACGUUACCUUGAUCCTT against Slc16a12: the z-score was 0.0774 (inactive).

Regarding GGACUCUCAGAAGAAUGAUTT against Hmmr, the z-score was 2.98 (active).

GCCGUUUUAAGAUACCGAUTT against Pde1c: the z-score was 0.642 (inactive).

As to GGACCAGCUGAUCUCAGUATT against Olfr418, the z-score was -1.94 (inactive).

Take GGUGGCUCUCCAAGUUCUATT against Uchl4: the z-score was -0.279 (inactive).

With GGAGCAACAACUUAAAUGUTT against Slc16a4, the z-score was 1.18 (inactive).

Take GGCCCAAGAGAUUGAUCAATT against Ivd: the z-score was -0.565 (inactive).

In the case of GGCAAAGAGUGGUAAGAGUTT against Olfr1166, the z-score was -2.72 (active).

Regarding GGACACCUACUUGGUAUUGTT against Epor, the z-score was -0.632 (inactive).

Regarding GGAAGAAAAGGCUUCUCUUTT against Ube3c, the z-score was -0.00788 (inactive).

Take GGGAUCAAUUUUGAAGAAUTT against Jmjd4: the z-score was -0.398 (inactive).

On to GAUCCCUGGAUUGUGGAGUTT against 2310057N15Rik, for which the z-score was 0.26 (inactive).

In the case of GGAGAAACAUCAAUUGCACTT against Thbs2, the z-score was -0.0207 (inactive).

On to GCUCUGAUCAUUUGACUUGTT against Ovca2, for which the z-score was 0.128 (inactive).

For the sequence GCUUUGAGACCUAAUGAUGTT against 1810024B03Rik, the z-score is -0.469 (inactive).

For GGCCUGAAAAGACUGAUAATT against Vmn2r26, the z-score was 1.18 (inactive).

For the sequence GGAGAAAACUUAGAUUACCTT against Ppil4, the z-score was 2.15 (active).

Consider GGCCAUGGAAAAAUCUCAGTT against Dtna, for which the z-score was 0.557 (inactive).

As to CAAACCUUGUUGCCAUGACTT against Olfr406, the z-score was 0.0688 (inactive).

Take GAACUUUGCCAUUGAUUUGTT against Ndufs6: the z-score is 1.63 (inactive).

In the case of GGUUGGACUGACUAUCCAUTT against Olfr984, the z-score was 1.02 (inactive).

For the sequence GGCAUGUAAUGAAUUCACATT against Pbx3, the z-score was -2.14 (active).

As for GGAUGUCCUGAAAGAAAAATT against H2-M9, the z-score was 0.633 (inactive).

With GUUUCUCGAAGAGCAUCCUTT against Cyb5a, the z-score was 0.732 (inactive).

On to GCACAGAAAUAUUAAAGUCTT against Foxp4, for which the z-score was -1.7 (inactive).

GCAAAGGCCAAAUAUGAGGTT against Dbil5: the z-score was -2.71 (active).

CCUUCAACUAUGGCAAAUATT against Cacul1: the z-score is -0.241 (inactive).

With GGCUCUGGAAAAGAACAACTT against Sds, the z-score was 1.52 (inactive).

In the case of GGGAACAAAUUCAUUGUAUTT against Eny2, the z-score is 2.26 (active).

Take UCCUAGAGUCAUCAUCAUATT against A530064D06Rik: the z-score is -0.44 (inactive).

Take GCCACAACUCCAGAUGCCUTT against Olfr937: the z-score was -2.64 (active).

Turning to GGCUGACAGACAAGAUUGUTT against Tfb1m, the z-score was -1.3 (inactive).

As to GGUGAAAAGCAGCUAACAATT against Fam135a, the z-score was -1.6 (inactive).

Consider GGACCAUGCUGGAUACUAUTT against Yrdc, for which the z-score is 1.74 (inactive).

In the case of GGUCUCAAUAAACUUCAGGTT against Mfap4, the z-score was 0.926 (inactive).

In the case of GGAAUGUAAGAACCCUUGCTT against Adam19, the z-score is 1.77 (inactive).

Take GGUGCUGAGGCUGAUUCUCTT against Capn15: the z-score was 3.35 (active).

Consider CACCGUAAUAAUCACACUATT against Zfp667, for which the z-score was -0.854 (inactive).

As to GGCUCUCAAUGAUCAUCAUTT against Aldob, the z-score was -0.423 (inactive).

In the case of GGAGCUAAAUGGCUCUGAUTT against Boc, the z-score was 2.98 (active).

Turning to GCCUGCUAUUUAAUUCAUATT against Fam168a, the z-score is -0.671 (inactive).

Turning to AAGCUUCAACAUCAGUUUGTT against Olfr1392, the z-score is -1.54 (inactive).

For GCAUCGUCUAUAUUUUUGGTT against Timm50, the z-score was -1.56 (inactive).

Regarding GCAUCCUUGACCGAUACUATT against Psmb2, the z-score is -2.78 (active).

For the sequence GGAUAAAGUCACCUUCAUCTT against Itgam, the z-score is 1.86 (inactive).

On to CCAGAUAAGCCUCAUCAAUTT against Scn5a, for which the z-score was -0.163 (inactive).

With GCUAAUAAUGGUCAAAGCCTT against Prrt3, the z-score is -0.963 (inactive).

For the sequence GGUUGUGCCAGAGGAGAUUTT against Scrib, the z-score was 0.963 (inactive).

Consider GCUCUUACAUAGAACUUUGTT against Tpbg, for which the z-score is -0.218 (inactive).

Regarding GGCACUCAGAAAUAUUCAGTT against Nap1l3, the z-score is 3.84 (active).

As for CCAUUCUUGCCUUUGUGCUTT against Cep55, the z-score was -1.63 (inactive).

As to GAAAAAAUCUAUCUACCCUTT against Hoxb4, the z-score is -0.219 (inactive).

Turning to GGAGGAACCCUCAUUUUAGTT against Prxl2c, the z-score is -0.897 (inactive).

UCAUCGCAACCAUCCACAGTT against Olfr530: the z-score was 0.464 (inactive).

In the case of GGAGCUGAAUCAUUAUCUGTT against Rabep1, the z-score is -0.0512 (inactive).

With GGAAUGGUAAUGCUAUUGGTT against Tmem39a, the z-score was 0.169 (inactive).

Take GGAUGAAACGGGUGCCUAUTT against Kctd5: the z-score was 3.33 (active).

In the case of GGAAAGGUUUAAUCAUGAATT against Spred1, the z-score was 0.602 (inactive).

With GGUCAUGUCCAUCCCAAAGTT against Ficd, the z-score was 1.15 (inactive).

For CCCUCCAGUAAAUUUUAAGTT against Sox6, the z-score is 1.7 (inactive).

Turning to GCGGAAAGGCCAAACGAUUTT against Inhbb, the z-score is -0.734 (inactive).

Turning to GGAGAAAUAUGUAUGUACATT against Ece2, the z-score was 2.01 (active).

For GCUCUUCAUAACUCUUGCUTT against Olfr1392, the z-score was -0.288 (inactive).

Consider CGAGAAAAACGAUUUACUGTT against Orai2, for which the z-score is -0.527 (inactive).

Regarding GGAAACCUACUGUUGCACUTT against Wdr59, the z-score was -0.627 (inactive).

Consider GGUCUUCGAAACACAGCUGTT against Exoc3l2, for which the z-score was -0.402 (inactive).

Take GGCCUAUCAAAAUUCAGUUTT against Rbm7: the z-score was 1.17 (inactive).

CGGGAAGAAGUUCAUAAAUTT against Topbp1: the z-score was 0.36 (inactive).

Regarding CCUGUACUCUAUAUUCUGUTT against Pld2, the z-score is 0.98 (inactive).

Take CGAUGAUGAACGAUGGACATT against Mmp3: the z-score is 2.47 (active).

Take GGUCCUGAAUUUCAUCCUUTT against B4galnt2: the z-score is 0.459 (inactive).

Take GGGAAAUCUAUUUUUGUGATT against Mob3c: the z-score was -1.77 (inactive).

As to GUCUACAUCAACAUGCCUGTT against Hcst, the z-score is 0.729 (inactive).

As for GGUCACAGCAAGUUAAUAATT against Ranbp9, the z-score was -2.1 (active).

For the sequence “GCCAGAAUGGACUUGAGAATT against Vmn1r227”, the z-score is -1.21 (inactive).
